# Inconclusive results are not listed. The source made the active and inactive calls. Calls follow the shape of the dose curve; as a rule, active = well fitted activation curve with a large enough effect; inconclusive = small, poorly fitted or top-dose-only effect; inactive = no such curve, though single readings can be large or run the other way.
# Assay: Confirmation Concentration-Response Assay for Enhancers of SMN2 Splice Variant Expression
# Settings: HEK293 SMN2-exon7-luciferase splicing reporter, luminescence, 30-36 h; series mostly up to 46.1 µM; activation: at the top concentration
# Summary of the method: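 Luciferase signal reports exon 7 inclusion from an SMN2-luciferase construct stably expressed in HEK293 cells. After 30-36 h compound exposure at 37C, One Glo reagent was added and luminescence read; sodium butyrate 4.5mM final served as control.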
Compound,activation,Potency
COC(=O)C1=C(CN2CCc3ccccc32)NC(=O)NC1c1cc(C)ccc1C (configuration not stated),-40.4% (inactive),–
O=c1[nH]c(=O)n(C2CCCO2)cc1Br (configuration not stated),-5.56% [at 22.7 µM] (inactive),–
c1ccc(-c2nnc(-c3ccccc3)c(-c3c[nH]c4ccccc34)n2)cc1,4.63% [at 22.7 µM] (inactive),–
O=[N+]([O-])c1ccc(-c2nnc(-c3ccccc3)c(N3CCOCC3)n2)cc1,-27% [at 22.7 µM] (inactive),–
Cc1nnc(-c2ccccc2)[nH]c1=O,-2.84% [at 22.7 µM] (inactive),–
COC(=O)C1=C(C)NC(=O)/C1=C\c1cc(C)n(-c2ccccc2F)c1C,-7.59% (inactive),–
Cc1oncc1C(=O)Nc1ccc(C(F)(F)F)cc1,–,7.08 µM (active)
OC[C@H]1O[C@@H](n2cnc3c(Nc4ccccc4)ncnc32)[C@H](O)[C@H]1O,–,8.91 µM (active)
Cc1ccc(-c2csc(N3CCC(NS(=O)(=O)c4ccc5c(c4)OCCO5)CC3)n2)cc1,-59.4% [at 22.7 µM] (inactive),–
CCCc1sc(N2CCCC(C(N)=O)C2)nc1-c1ccccc1 (configuration not stated),-3.13% [at 22.7 µM] (inactive),–
OCCCNc1nc(-c2ccc(Br)cc2)nnc1-c1ccc(Cl)cc1,-38.2% [at 22.7 µM] (inactive),–
O=S(=O)(NC1CCCc2ccccc21)c1cnc[nH]1 (configuration not stated),-0.677% (inactive),–
CN(C)CCCN(C(=O)c1cccs1)c1nc(-c2ccccc2)cs1,-7.7% [at 22.7 µM] (inactive),–
FC(F)(F)c1cccc(Oc2nc(-c3ccccc3)nnc2C(F)(F)F)c1,-14.5% [at 22.7 µM] (inactive),–
Cc1ccc(C2c3c(oc4ccccc4c3=O)C(=O)N2CCCN2CCOCC2)o1 (configuration not stated),14.5% (inactive),–
COc1nc(-c2ccc(Cl)cc2)nnc1C,7.47% [at 22.7 µM] (inactive),–
NC(=O)C1(N2CCCCC2)CCN(c2nc(-c3ccccc3)cs2)CC1,-7.38% [at 22.7 µM] (inactive),–
O=C(NCCCNCCCNC(=O)c1ccccn1)c1ccccn1,-12% (inactive),–
CCCCOC(C)n1cc(F)c(=O)[nH]c1=O (configuration not stated),-17.1% [at 22.7 µM] (inactive),–
Nc1ccccc1-c1nnn(CC(=O)N2CCCc3ccccc32)n1,-22.5% (inactive),–
O=[N+]([O-])c1ccc(-c2nnc(-c3ccccc3)c(NCCCO)n2)cc1,23.6% [at 22.7 µM] (inactive),–
CCC1=Nc2ccccc2-c2nnc(SC)nc2O1,-6.69% [at 22.7 µM] (inactive),–
FC(F)C(F)(F)C1=CC(c2cccs2)=NCCN1,0.924% (inactive),–
Brc1nc2ncnc(NCc3ccco3)c2[nH]1,-18% (inactive),–
Fc1ccc(Oc2nc(-c3ccccc3)nnc2C(F)(F)F)cc1,-16.3% [at 22.7 µM] (inactive),–
Nn1c(SCC(=O)NCCC2=CCCCC2)nnc1C1CCCCC1,9.87% (inactive),–
CCCSc1nnc(Sc2nnnn2-c2ccccc2)s1,-84.7% (inactive),–

# — PubChem BioAssay AID1740 (National Center for Advancing Translational Sciences (NCATS), 2009)
